Bioassay records as filed in PubChem.
An excerpt weighted towards active compounds, which were near 10% of everything screened.
HEK293 tox = kills HEK 293 cells; HEK 293 viability, ATP luminescence (CellTiter-Glo), 48-72 h; Potency, µM (series often up to 115 µM), without a hit: at the top dose activity change, negative = cytotoxicity, usual class: inhibitors; hit rate 6.6% among 94,000; AID 1345083; also: nearly all actives have a fitted effect of over 60% in size
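ATP-coupled CellTiter-Glo luminescence served as viability read-out, recorded 10 min after reagent addition at room temperature. HEK 293 cells, 250 cells/well, had been incubated with pintool-transferred compound for 48 or 72 hr at 37 degree Celsius.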
NPR1 antag = human Npr1 receptor antagonism. hit rate 1.6% among 76,000. Potency, µM (series often up to 46.3 µM), for the others: at the top dose activity change, negative = inhibition, actives largely listed as inhibitors. P16066. HEK293 hNpr1 GloSensor cGMP, ANP-stimulated luminescence; calls by dose curve; also: nearly all actives have a fitted effect of over 60% in size
Target sequence (P16066 whole entry, looked up): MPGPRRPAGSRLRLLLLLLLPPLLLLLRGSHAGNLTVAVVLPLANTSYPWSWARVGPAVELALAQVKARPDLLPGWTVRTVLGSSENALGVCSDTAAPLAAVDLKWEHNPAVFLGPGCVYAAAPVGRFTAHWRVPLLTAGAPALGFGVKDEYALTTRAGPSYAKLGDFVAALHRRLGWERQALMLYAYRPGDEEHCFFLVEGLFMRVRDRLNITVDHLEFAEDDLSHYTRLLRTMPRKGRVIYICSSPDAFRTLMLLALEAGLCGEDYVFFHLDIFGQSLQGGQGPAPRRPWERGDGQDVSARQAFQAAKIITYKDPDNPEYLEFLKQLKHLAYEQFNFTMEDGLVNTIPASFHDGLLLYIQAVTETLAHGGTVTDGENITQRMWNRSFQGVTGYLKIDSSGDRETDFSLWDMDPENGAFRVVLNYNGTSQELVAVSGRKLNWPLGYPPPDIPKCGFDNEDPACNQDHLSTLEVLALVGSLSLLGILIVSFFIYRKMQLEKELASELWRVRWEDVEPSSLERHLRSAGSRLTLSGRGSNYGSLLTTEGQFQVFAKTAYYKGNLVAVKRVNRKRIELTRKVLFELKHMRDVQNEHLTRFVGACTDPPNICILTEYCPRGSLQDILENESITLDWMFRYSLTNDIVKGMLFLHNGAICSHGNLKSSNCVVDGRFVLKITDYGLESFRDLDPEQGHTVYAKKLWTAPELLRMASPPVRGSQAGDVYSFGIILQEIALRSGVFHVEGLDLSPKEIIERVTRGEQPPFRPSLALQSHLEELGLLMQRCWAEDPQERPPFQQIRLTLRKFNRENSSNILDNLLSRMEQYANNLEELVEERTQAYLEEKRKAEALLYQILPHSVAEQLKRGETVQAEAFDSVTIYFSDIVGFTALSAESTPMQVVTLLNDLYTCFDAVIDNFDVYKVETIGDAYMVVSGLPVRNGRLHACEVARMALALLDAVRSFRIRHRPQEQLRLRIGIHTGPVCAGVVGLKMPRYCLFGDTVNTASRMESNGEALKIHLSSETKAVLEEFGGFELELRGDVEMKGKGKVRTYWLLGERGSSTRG
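HEK293 cells stably expressing human Npr1 and cGMP GloSensor pGS-40F, loaded 2 h with 2% GloSensor reagent, given compound 30 min at room temperature. Luminescence read before and 20 min after 0.1 nM hNppA.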
GPT2 inh = blocks human glutamate pyruvate transaminase 2 | Recombinant GPT2, coupled pyruvate oxidase/HRP Amplex Red fluorescence | Potency, µM (titrated, usually from 57.7 µM), inactives show top-dose activity change, negative = inhibition, usual class: inhibitors | AID 1671188 | Q8TD30 | hit rate 0.25% among 100,000; also: nearly all actives have a fitted effect of over 60% in size
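GPT2 10ng/uL, a-KG 250uM, L-Ala 2mM, HEPES pH7.5 + 0.0001% Tween; 30 min RT. Then Amplex mix (PO/HRP/ThPP), 30 min RT dark, fluorescence. AOA 50uM used as positive control.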
Luciferase inh = Photinus pyralis luciferase inhibition; P08659; purified P. pyralis luciferase, luminescence, biochemical; Potency, µM (top dose mostly 115 µM), actives largely listed as inhibitors; hit rate 2.5% among 76,000; also: nearly all actives have a fitted effect of over 65% in size
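Biochemical qHTS: compound (6-point titration) added to 10uM D-luciferin plus 10uM ATP in Tris acetate pH 7.5 buffer with Mg, Tween-20 and BSA, then purified enzyme at 10nM; light output imaged.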
NIH3T3 tox = cytotoxic compounds in NIH 3T3 cells; NIH 3T3 viability, CellTiter-Glo ATP luminescence, 48-72 h; Potency, µM (top dose mostly 96.7 µM), inactives show top-dose activity change, negative = cytotoxicity, most hits filed as inhibitors; hit rate 4.3% among 94,000; AID 1345082; also: nearly all actives have a fitted effect of over 55% in size
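Mouse fibroblast NIH 3T3 cells, 400 per well, received compound via pintool and were incubated for 48 or 72 hr prior to CellTiter-Glo ATP luminescence measurement.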
Starred values were filed as active, the others as inactive; i = inactive; ? = inconclusive; . = no result given; ! = not confirmed by another sample; [ ] = another dose, or the depositor's remark. Unless noted, calls follow the shape of the dose curve; as a rule, active = well fitted curve in the direction sought with a large enough effect; inconclusive = small, poorly fitted or top-dose-only effect, or another doubt; inactive = no such curve, though single readings can be large; an effect the other way counts as inactive or inconclusive. % is scaled to controls: 0 for no effect and ±100 for the full control effect; potency is read from the fitted curve at half-maximal effect.

SMILES	HEK293 tox	NPR1 antag	GPT2 inh	Luciferase inh	NIH3T3 tox
Cc1cc(C(F)(F)F)nn1CC(=O)N1CCCC1c1nc(CCOCC2CC2)no1 (centres undefined)	-29.8%	1.1%	i	i	-3.7%
CN1CC(=O)N(C2CCC2)Cc2c1ncnc2N1CCC(Cc2ccccc2)CC1	?	-11.0%	i	i	44.7µM*
CC1CCC2(CC1)NC(=O)N(CC(=O)Nc1ccc(Cl)cc1)C2=O (centres undefined)	?	1.3%	i	i	11.2µM*
COCCNc1ncc(-c2ccc(F)cc2)c2c1OCC2	?	0.7%[70.6 µM]	i	15.8µM*	?
COCCn1cnc2ccc(-c3ccccc3)nc2c1=O	3.3%[230 µM]	6.8%[70.6 µM]	i	?	?
CN(C)C[C@@H]1CN(Cc2ccccc2)C[C@H]1NC(=O)c1ccnn1C	i	2.0%	1.1%	i	-3.0%
Cc1cc(F)ccc1OC1CN(Cc2ccsc2)C1	?	-0.6%[70.6 µM]	-1.3%[88.5 µM]	i	?
CN1CC(=O)N(c2ccc(Cl)cc2)Cc2c1ncnc2N1CCC(Cc2ccccc2)CC1	31.6µM*	4.4%	i	i	?
COc1ccc(Nc2ccnc(N3CCCC(C(=O)NCc4cccc(OC)c4)C3)n2)cc1 (centres undefined)	25.1µM*	.	i	.	35.5µM*
Nc1cc(C(=O)N2CCc3onc(-c4ccc(-c5ccccc5)cc4)c3C2)[nH]n1	17.8µM*	12.6µM*	i	?	?
CC[C@H]1CN(C(=O)Nc2cccc(C(F)(F)F)c2)CC[C@H]1CC(=O)NCc1ccc(F)cc1	?	-8.4%	?	i	?
Cc1ccc(NC(=O)Cn2c(-c3cccc(Cl)c3)nc(C)c(CCO)c2=O)cc1	25.1µM*	-3.5%	i	i	39.8µM*
CCC1Oc2ccc(NC(=O)c3ccccc3F)cc2CN(Cc2ccccc2F)C1=O (centres undefined)	?	-3.3%	i	i	?
Cc1ccc(-n2nc(C)c([C@@H]3C=C[C@@H](N)C3)c2C)cc1Cl	39.8µM*	2.5%[70.6 µM]	i	70.8µM*	28.2µM*
O=[S+]1([O-])NC2(CCN(Cc3ccc(F)cc3)C2)CNc2ccccc21 (centres undefined)	?	-5.4%	i	i	-22.1%
COc1ccc(NC(=O)C2(C)CN(C)Cc3ccc(NCc4ccccc4)nc32)cc1 (centres undefined)	?	-17.0%[70.6 µM]	0.6%[88.5 µM]	i	44.7µM*
O=C(NC[C@H]1OC[C@@H](NCc2ccccc2O)[C@@H]1O)C1CCCC1	3.6%[172 µM]	4.1%[70.6 µM]	-2.7%[88.5 µM]	i	i
O=C1c2cc(N3CCOCC3)nc(-c3cccc(F)c3)c2CN1CC1CC1	112µM*	-22.8%[70.6 µM]	-14.2%[88.5 µM]	i	?
O=C(Nc1cccc(-c2ccc(F)cc2)c1)C1CCCN(C(=O)c2cccnc2)C1 (centres undefined)	?	-15.1%	3.2%	i	?
O=C(Nc1ccc(F)cc1)c1ccc2nc(-c3ccccn3)oc2c1	?	.	i	.	?
C[C@]12CC/C(=N\OCC(=O)O)C=C1CC[C@@H]1[C@@H]2[C@@H](O)C[C@@]2(C)[C@H]1CC[C@]2(O)C(=O)CO	.	.	i	.	.
CCc1cccc(NC(=O)C2CCCCC(=O)N2)c1 (centres undefined)	1.3%	-2.7%	-3.6%	i	-4.1%
Cc1ccccc1CNC(=O)C1CCN(C(=O)c2ncn3c2COC(c2ccccc2)C3)CC1 (centres undefined)	-4.1%	-11.4%	i	15.8µM*	-7.3%
O=C(c1ccc2c(c1)OCO2)N1CCCC(n2cc(-c3nc(-c4ccccc4)no3)nn2)C1 (centres undefined)	?	11.2µM*	0.3%	?	?
O=C(Nc1cccc(Cl)c1)c1ccc2oc(-c3ccnc(Cl)c3)nc2c1	?	.	-1.1%[88.5 µM]	.	?
COc1ccccc1N1CCN(CC(C(=O)NC(C)(C)C)c2ccccc2)CC1 (centres undefined)	.	.	3.9%	.	.
COc1ccccc1Nc1ccnc(N2CCN(C(=O)C3CCCC3)CC2)n1	?	.	i	.	?
COc1ccc(CN[C@@H]2C=C[C@@H](c3c(C)nn(-c4ccc(OC)cc4)c3C)C2)cc1	50.1µM*	-29.6%[70.6 µM]	-6.8%[88.5 µM]	?	31.6µM*
Cc1cn2nc(C(=O)NCc3ccc(C(F)(F)F)cc3)cc2c(N2CCCC2)n1	44.7µM*	-9.8%	i	i	?
